The list is not random: actives were taken first. Their share in the collection is about 13%.
RAM inhibit: inhibitors of the yeast RAM network; S. cerevisiae dse1pr::URA3 reporter, 5-FOA growth OD615, 2 d; analog-sensitive cbk1-as2 kinase mutant strain; inhibition, % at 50 µM; actives 1.8% (n = 190,000); AID 868;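 active means inhibition above a set limit, 3 SD over mean compound inhibition, cut at about 8.4% in these data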;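 further: 0% = DMSO-only wells with no growth and 100% = 10 µM 1-NA-PP1 full growth; inhibition rescues growth on 5-FOA so higher OD means more RAM inhibition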
WT yeast gro inh: growth inhibition of WT yeast, mitochondrial fusion screen; inhibition, % at 10 µM; actives 2.1% (n = 190,000); mitochondrial fusion phenotypic screen, WT strain; AID 1362; in the data active means inhibition above about 58%; tested in S. cerevisiae
Lmaj promast: inhibitors of Leishmania major promastigote growth | actives 9% (n = 200,000) | inhibition, % at 10 µM | Leishmania major promastigotes, resazurin fluorescence viability; in the data active means inhibition above about 50%;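 further: promastigotes grown with compound for 44 hours at 28 °C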
CHOP inhibitor: blocks CHOP induction under ER stress. CHO-K1 CHOP-promoter luciferase, tunicamycin-induced, 15-18 h. inhibition, % at 10 µM. actives 3.8% (n = 220,000). AID 2732;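 active means compounds that reduced the stress-induced luciferase reporter signal by more than about 70% of percent inhibition, limit read from the data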;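 further: 0% = tunicamycin plus vehicle and 100% = wells without tunicamycin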
* = called active by the depositor; · = no result shown.

SMILES	RAM inhibit	WT yeast gro inh	Lmaj promast	CHOP inhibitor
COC(=O)C(C)(C)ONC(=O)Nc1ccc(C)cc1	1	-15	-7	6
COc1ccc(-c2csc(C3=C(O)CN(Cc4ccc(S(N)(=O)=O)cc4)C3=N)n2)cc1OC	2	4	-5	56
O=C(CSc1nnc(-c2cnccn2)n1Cc1ccco1)c1ccc(Cl)cc1	3	-1	21	20
CC1CN(C2CCN(S(=O)(=O)c3ccc(F)cc3)CC2)CC(C)O1 (stereo unspecified)	1	43	91*	-16
Cc1ccccc1NC(=S)N(CCc1c(C)[nH]c2ccc(F)cc12)Cc1cccnc1	1	-12	100*	3
Cc1cc(S(=O)(=O)N2CCN(c3ccccc3C)CC2)ccc1F	6	61*	-2	42
CCCSc1nc(-n2ncc(C#N)c2N)c2c3c(sc2n1)CCC(C)C3 (stereo unspecified)	3	64*	8	67
Cn1c(-c2ccc(F)cc2)cnc1NCc1ccc(F)cc1	2	5	88*	13
O=C(Nc1cccc(-c2csc(-c3ccccc3)n2)c1)c1cccs1	3	36	82*	52
COc1cc(/C=N/N=C/c2c[nH]c(=O)c(C#N)c2Nc2ccccc2)ccc1O	·	·	·	-7
O=C(Nc1ccccn1)c1cc(-c2cccc(Cl)c2)nc2ccccc12	4	65*	16	26
S=C(NCCc1ccccc1)Nc1ccc(Br)cn1	3	4	6	-24
Cc1cc(-n2c(SCC(=O)NCc3cccs3)nc3n[nH]c(C)c3c2=N)ccc1Cl	8	-12	4	81*
CCOC(=O)N1CCC(NC(=O)c2cccs2)CC1	·	·	·	14
COc1ccc(NC(=O)CN(C)CC(=O)Nc2ccc(Cl)cc2F)cc1	-1	-29	-2	-9
COc1ccccc1C(=O)Oc1cc(N)n(S(=O)(=O)c2ccc(C)cc2)n1	2	-9	2	79*
CCOc1ccc(OCCn2nnc3ccccc3c2=O)cc1	5	-9	-3	-11
Cc1cccc(-n2nc3c(c2NC(=O)CCC2CCCCC2)CS(=O)C3)c1C (stereo unspecified)	2	6	-7	4
COc1cc(/C=N/n2nnnc2Nc2ccccc2)cc(OC)c1OC	1	3	10	-5
O=C1CCC([N+](=O)[O-])C(c2ccc(Br)cc2)N1 (stereo unspecified)	2	4	3	5
CC(c1c(O)c2ccccc2[nH]c1=O)C1(C)CCC(O)C(C)(C)O1 (stereo unspecified)	-1	0	19	3
Cc1ccc(Cn2c(NCCc3ccccc3)nc3c2c(=O)n(C)c(=O)n3C)cc1	4	-1	-3	79*
COc1cc2c(cc1OC)CN(c1nc(-c3cccnc3)nc3ccccc13)CC2	0	34	36	23
Cc1ccc(C2Oc3ccccc3C3=C2C(c2cccs2)n2ncnc2N3)cc1 (stereo unspecified)	4	-18	51*	34
O=C(C1CCN(c2ccc(N3CCOCC3)nn2)CC1)N1CCN(c2ccc(F)cc2)CC1	-1	-9	97*	·
SMILES	RAM inhibit	WT yeast gro inh	Lmaj promast	CHOP inhibitor
COCCCNC(=O)CS(=O)(=O)Cc1nc(-c2ccccc2C)oc1C	1	-8	16	15
COc1cc(-c2noc(CCCC(=O)Nc3ccc(C(N)=O)cc3)n2)cc(OC)c1OC	·	·	·	-8
Cc1ccc(N(C)S(=O)(=O)c2cccc(C(=O)Nc3nc4ccccc4[nH]3)c2)cc1	7	30	90*	-37
Cc1ccccc1NS(=O)(=O)c1cc(C(=O)Nc2cccc(N(C)S(C)(=O)=O)c2)ccc1C	5	5	97*	6
CNS(=O)(=O)c1cc(OC)c(OC)cc1CC(=O)OC	0	9	-4	-5
Nc1c(C(=O)c2ccccc2)oc2ccc(Br)cc12	3	22	1	19
COC(=O)c1ccc(CNC(=O)COC(=O)C2CCC(C(C)(C)C)CC2)cc1 (stereo unspecified)	4	-4	-3	93*
CCOc1cc(N2CCOCC2)c(OCC)cc1NC(C)C(=O)N1CCC(C)CC1 (stereo unspecified)	2	6	-1	8
CSc1cccc(NC(=O)Cc2ccccc2[N+](=O)[O-])c1	3	18	7	11
Nc1oc2ccccc2c(=O)c1C=O	0	-17	-6	-19
CSc1ccc(Cc2ccc(Cl)cc2Cl)nn1	1	2	-1	32
O=C(Nc1cccc(-c2cn3cccnc3n2)c1)c1cccs1	1	-9	98*	-3
COc1ccc(-c2csc3nc(-c4cccnc4)nc(Cl)c23)cc1OC	2	63*	54*	55

Screening data as filed in PubChem.
